We go through 5 molecules from PubChem BioAssay.

Records with an inconclusive call do not appear. Activity calls are given as the source filed them.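 Rule for the calls, unless noted: active = Her2 level under about 52% in both replicate screens, with viability over 70% of control (limit read from the data); inconclusive = Her2 under the limit in one screen only, or viability under 70%; inactive = Her2 level above the set limit.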

The nature of assay [1]: Her2 expression decrease, cell viability multiplex – SKBR3 breast tumor cells, AlphaScreen, ATP viability, primary screen (AID 461).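 For Her2 level: lower value means less Her2 protein in the cells.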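 For viability: percent of carrier control wells set as 100% viability.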 As to conditions: SKBR3 Her2 protein level, 18-24 h, measured here: SKBR3 viability, ATP luminescence, at 10 µM.
The target in assay [2] is Receptor tyrosine-protein kinase erbB-2 (Homo sapiens) (UniProt P04626). The assay is described as above. As to conditions: 18-24 h, at 10 µM, stronger effect = lower value.
Assay [3] is described as follows: reduced viability of SK-BR-3 breast cancer cells – cell-based, 24 h, human, pilot screen (AID 572;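 active = viability at or below 10% of carrier control in both of two separate runs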;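 note: compound exposure lasted between 18 and 24 h rather than exactly 24 h; 100% = carrier-treated control wells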). As to conditions: SK-BR-3 viability, CellTiter-Glo luminescence, at 10 µM, stronger effect = lower value.
Assay [4] in a line: HUVEC growth inhibition – cell-based, human, primary screen (AID 575;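 active = viability at or below 30% in both replicate assays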;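 note: 100% = median of untreated cell wells with 0.1% DMSO on each plate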). The settings on record: HUVEC proliferation, CellTiter-Glo luminescence, 72 h; at 10 µM; stronger effect = lower value.
Assay [5] in a line: H69AR cell proliferation blockers – human, duplicate replicates, primary screen (AID 580;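 active = viability at or under a set limit in both replicates, limit being median viability minus 3 SD, cut at about 48% in these data, passing the limit was not always enough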;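 note: 100% = mean luminescence of untreated wells and 0% = no signal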). As to conditions: H69AR lung tumor cells viability, ATP luminescence, 72 h; at 10 µM; stronger effect = lower value.
Assay [6] can be described thus: MRP1 drug-resistance reversers in H69AR cells – cell-based, doxorubicin co-treatment, pilot screen (AID 601;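 active = viability loss from added drug above about 55%, and viability with drug at most 40%, in both replicates, limit read from the data, passing the limit was not always enough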). As to conditions: CellTiter-Glo, 72 h, at 10 µM; for differential viability (reversal): stronger effect = higher value.
A short description of assay [7]: yeast transport mutant growth inhibition pilot in 384-well plates, post-Golgi transport modulator project (AID 636; in the data active = inhibition above about 31%). The settings on record: absorbance 615 nm, about 18 h, stronger effect = higher value.
Assay [8] is described as follows: growth suppression of yeast trafficking mutant, preliminary HTS, modulators of trafficking downstream of Golgi apparatus project, 1536-format plate, OD 615 nm (AID 637; in the data active = inhibition above about 30%). The settings on record: yeast transport mutant growth, absorbance 615 nm, 18 h; stronger effect = higher value.
The nature of assay [9]: S. cerevisiae growth inhibition in permissive medium (OD615), pilot counter-assay for S. cerevisiae lifespan shortening project, permissive growth control (AID 705;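 active = growth inhibition above 25% in both replicates, a cutoff set 3 SD above the mean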). The settings on record: OD615, 24 h, at 10 µM, stronger effect = higher value.
A short description of assay [10]: S. cerevisiae growth inhibition in restrictive medium, OD615, pilot screen, restrictive growth control, yeast lifespan reduction project (AID 706;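 active = growth inhibition above a set limit, 3 SD over mean compound inhibition, in both replicates, cut at about 43% in these data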;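 note: modified DeaD lifespan yeast strain shifted to restrictive glucose medium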). The settings on record: OD615, 48 h, at 10 µM, stronger effect = higher value.
Assay [11] is described as follows: doxorubicin toxicity protection in MRP-1 cells – H69AR cells, CellTiter-Glo, duplicate, MRP-1 activator project, pilot screen (AID 807;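 active = viability increase at or above a cutoff of the median across tested compounds plus 3 SD, cut at about 8.5% in these data, passing the limit was not always enough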;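 note: compound pretreatment 18-22 h then 72 h combined with doxorubicin; 0% = doxorubicin alone and 100% = vehicle without doxorubicin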). The settings on record: H69AR viability with doxorubicin, CellTiter-Glo luminescence; at 10 µM; stronger effect = higher value.
The nature of assay [12]: viability of HCT116 without oncogenic beta-catenin – human colon tumor cells, pilot screen (AID 823;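 active = cell viability at or below a set limit in both duplicate runs, the limit being the all-compound median minus 4 SD, cut at about 23% in these data, passing the limit was not always enough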;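 note: 0% = wells killed by 20 µM Hyamine and 100% = untreated DMSO cell wells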). As to conditions: HCT116 beta-catenin knockout viability, CellTiter-Glo, 60 h; at 10 µM; stronger effect = lower value.
Assay [13] in a line: viability of PTEN-null HCT116 cells – cell-based, HCT116 clonal line, CellTiter-Glo, pilot screen (AID 824;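 active = viability at or below 27.92% in each of two runs, the all-compound median minus 4 SD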;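 note: 0% = 20 µM Hyamine control and 100% = vehicle cell control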). The settings on record: HCT116 PTEN-deleted viability, 60 h, at 10 µM, stronger effect = lower value.
Assay [14] is described as follows: RAM pathway blockade in budding yeast – dse1pr::URA3 reporter, 5-FOA selection, pilot screen (AID 869;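 active = inhibition over a set limit, the all-compound mean plus 3 SD, in both replicate runs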;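 note: 0% = DMSO wells with no growth and 100% = 10 µM 1-NA-PP1 with full growth; RAM network block rescues cells from 5-FOA so hits raise OD615 growth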). As to conditions: S. cerevisiae dse1pr::URA3 5-FOA growth, OD615, 2 d; at 10 µM; stronger effect = higher value; strain carries analog-sensitive mutant Cbk1 kinase.
Assay [15] is described as follows: RAM signaling pathway blockade in yeast – S. cerevisiae, Pdr1DBD-CYC8 efflux-inhibited sensitized strain, primary screen (AID 1298;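 active = RAM network inhibition above 8.4% in each of two replicates, 3 SD over the compound average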;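 note: 0% = DMSO untreated cells without growth and 100% = 10 µM 1-NA-PP1 full growth; higher means more yeast growth rescued from 5-FOA killing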). The settings on record: S. cerevisiae cbk1-as DSE1-URA3 strain, 5-FOA growth OD615, 2 d; at 50 µM; stronger effect = higher value.
Setting [16] is: H69AR cells + 2 uM doxorubicin, measured here: viability with 2 uM doxorubicin, stronger effect = lower value.
Setting [17] is: H69AR cells, compound alone cytotoxicity.

Receptor tyrosine-protein kinase erbB-2 (Homo sapiens), sequence (P04626 whole entry, looked up): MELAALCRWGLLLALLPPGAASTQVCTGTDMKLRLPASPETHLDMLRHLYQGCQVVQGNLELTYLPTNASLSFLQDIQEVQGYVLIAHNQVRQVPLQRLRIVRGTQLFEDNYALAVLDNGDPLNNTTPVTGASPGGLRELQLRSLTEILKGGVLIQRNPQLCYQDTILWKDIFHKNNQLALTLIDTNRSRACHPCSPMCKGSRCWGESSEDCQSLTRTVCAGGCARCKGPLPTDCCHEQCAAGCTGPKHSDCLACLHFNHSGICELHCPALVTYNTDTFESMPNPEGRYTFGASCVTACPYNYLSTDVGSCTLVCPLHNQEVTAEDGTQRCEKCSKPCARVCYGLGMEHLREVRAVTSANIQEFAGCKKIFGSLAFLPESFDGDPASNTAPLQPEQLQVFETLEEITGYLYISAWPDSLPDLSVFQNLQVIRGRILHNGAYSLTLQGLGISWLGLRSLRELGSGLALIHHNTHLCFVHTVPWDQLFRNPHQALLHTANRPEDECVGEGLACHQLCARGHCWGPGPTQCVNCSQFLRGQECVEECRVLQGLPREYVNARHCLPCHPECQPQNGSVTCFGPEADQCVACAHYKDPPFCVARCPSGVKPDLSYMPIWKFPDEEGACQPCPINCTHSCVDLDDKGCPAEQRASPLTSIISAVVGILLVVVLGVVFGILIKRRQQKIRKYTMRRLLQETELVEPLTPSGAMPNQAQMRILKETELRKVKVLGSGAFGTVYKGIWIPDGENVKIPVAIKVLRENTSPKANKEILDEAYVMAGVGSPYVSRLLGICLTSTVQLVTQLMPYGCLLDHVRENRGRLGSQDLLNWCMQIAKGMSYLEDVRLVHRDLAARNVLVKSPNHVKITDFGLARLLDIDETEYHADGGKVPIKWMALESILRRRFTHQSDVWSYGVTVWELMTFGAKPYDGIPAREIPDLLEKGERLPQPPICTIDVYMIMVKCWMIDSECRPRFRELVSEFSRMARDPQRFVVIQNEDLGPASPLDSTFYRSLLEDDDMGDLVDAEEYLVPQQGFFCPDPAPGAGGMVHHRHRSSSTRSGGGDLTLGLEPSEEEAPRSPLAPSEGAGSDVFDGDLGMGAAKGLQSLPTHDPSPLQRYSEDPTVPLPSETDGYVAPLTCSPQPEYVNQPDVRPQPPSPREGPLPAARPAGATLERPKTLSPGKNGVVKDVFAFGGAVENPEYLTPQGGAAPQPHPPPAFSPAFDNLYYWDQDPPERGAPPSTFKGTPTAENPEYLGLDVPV

Consider `COc1c(S(=O)(=O)n2nc(C)cc2C)ccc(Cl)c1Cl`, for which the viability is 98% in [1]; 98% (inactive) in assay [3]; 101% (inactive) in assay [4]; 98% (inactive) in assay [5]; 99% in assay [6] (setting [16]); 98% in assay [6] (setting [17]). Besides, the viability in assay [12] is 95.8% (inactive); in assay [13] it was 86.2% (inactive). For the same molecule, the Her2 level in assay [2] is 101% (inactive). Also, the differential viability (reversal) in assay [6] (H69AR cells + 2 uM doxorubicin) was -1.02% (inactive). Further, the inhibition in [7] was -2.76% (inactive); in assay [8], 2.33% (inactive); in [14] it was 1.5% (inactive). Moreover, the growth inhibition in assay [9] is -5.31% (inactive); in [10] it was 8.94% (inactive). Also, in assay [11], the viability increase was 1.75% (inactive). In addition, the RAM network inhibition in [15] was 2.6% (inactive).

`COc1ccc(-n2nnnc2SCC(=O)N2CCOCC2)cc1`: the viability in assay [1] was 93%; in assay [3], 93% (inactive); in [4] it was 83.8% (inactive); in assay [5], 89.2% (inactive); in assay [6] (setting [16]), 88.6%; in assay [6] (setting [17]), 89.2%. Also, the viability in assay [12] was 96.2% (inactive); in assay [13], 98.8% (inactive). The Her2 level in assay [2] is 92% (inactive). The differential viability (reversal) in assay [6] (H69AR cells + 2 uM doxorubicin) is 0.58% (inactive). Also, the values for the inhibition in assay [7], in [8] and in assay [14] were -4.67% (inactive), -0.5% (inactive) and 0.85% (inactive), respectively. In addition, the results for the growth inhibition in assay [9] and in [10] were -2.94% (inactive) and -5.96% (inactive), respectively. Moreover, the viability increase in [11] was -1.07% (inactive). Also, in [15], the RAM network inhibition is 3.08% (inactive).

For the molecule `COc1ccc(C(=O)Oc2c(CN3CCOCC3)cc(Cl)c3cccnc23)cc1OC`, the viability in assay [1] was 93%; in assay [3], 93% (inactive); in assay [4], 71.8% (inactive); in assay [5], 1.58% (active); in [6] (setting [16]) it was 1.75%; in [6] (setting [17]) it was 1.58%. For the same molecule, the results for the viability in [12] and in [13] were 9.93% (active) and 5.98% (active), respectively. Besides, the Her2 level in [2] is 95.5% (inactive). The differential viability (reversal) in assay [6] (H69AR cells + 2 uM doxorubicin) was -0.17% (inactive). The values for the inhibition in [7], in [8] and in assay [14] were -5.87% (inactive), -6.23% (inactive) and 1.39% (inactive), respectively. For the same molecule, the growth inhibition was -12.6% (inactive) in [9] and -19.1% (inactive) in assay [10]. In addition, in assay [11], the viability increase was -8.29% (inactive). For the same molecule, the RAM network inhibition in assay [15] was 0.26% (inactive).

For `COc1cccc(-c2nc(CS(=O)(=O)CC(=O)N3CCc4ccccc4C3)c(C)o2)c1`, the viability in assay [1] was 93.5%; in assay [3], 93.5% (inactive); in assay [4], 93.3% (inactive); in assay [5], 89.1% (inactive); in [6] (setting [16]) it was 83.1%; in [6] (setting [17]), 89.1%. In addition, the viability is 75.5% (inactive) in assay [12] and 73.7% (inactive) in assay [13]. Moreover, the Her2 level in assay [2] is 86.5% (inactive). Also, in assay [6] (H69AR cells + 2 uM doxorubicin), the differential viability (reversal) was 6% (inactive). Besides, the inhibition was -0.67% (inactive) in assay [7], 0.98% (inactive) in assay [8] and 1.68% (inactive) in assay [14]. For the same molecule, the growth inhibition was 2.52% (inactive) in [9] and 8.9% (inactive) in assay [10]. The viability increase in assay [11] is -2.85% (inactive). In addition, the RAM network inhibition in [15] was 6.29% (inactive).

As to `Cc1cccc(C2CC(c3ccccc3)Nc3nc(N)nn32)c1` (stereo not given), the viability in assay [1] was 92%; in assay [3] it was 92% (inactive); in assay [4], 92.7% (inactive); in assay [5], 108% (inactive); in assay [6] (setting [16]) it was 99.5%; in [6] (setting [17]), 108%. Also, the results for the viability in assay [12] and in [13] were 99.8% (inactive) and 88.2% (inactive), respectively. Besides, the Her2 level in [2] was 94.5% (inactive). In [6] (H69AR cells + 2 uM doxorubicin), the differential viability (reversal) is 8.54% (inactive). Moreover, the results for the inhibition in assay [7], in assay [8] and in assay [14] were -4.13% (inactive), 1.15% (inactive) and -0.64% (inactive), respectively. Besides, the growth inhibition in [9] is 1.73% (inactive); in assay [10], 3.52% (inactive). The viability increase in assay [11] is -0.5% (inactive). For the same molecule, the RAM network inhibition in assay [15] is 0.21% (inactive).
